Results filed as inconclusive are left out. A number with no mark means an inactive call. Active and inactive are the calls of the source. Calls follow the shape of the dose curve; as a rule, active = well fitted cell-killing curve with a large enough effect in the repeat runs; inconclusive = weak or mixed curves, or effect the other way; inactive = flat fitted curve, though single readings scatter.
% is scaled to controls: 0 for no effect and ±100 for the full control effect.

The nature of this test: qHTS assay to identify small molecule antagonists of the constitutive androstane receptor (CAR) signaling pathway - cell viability counter screen (AID 1224837). Also: nearly all actives have a fitted effect of over 45% in size. The note with it: HepG2-CYP2B6-hCAR viability, CellTiter-Fluor, 23 h, co-treated with 50 nM CITCO; series mostly up to 92.4 µM. An excerpt:
National Center for Advancing Translational Sciences [NCATS]
NIH Chemical Genomics Center [NCGC]
U.S. Environmental Protection Agency [EPA]
National Institutes of Environmental Health Sciences [NIEHS]
National Toxicology Program [NTP]
U.S. Food and Drug Administration [FDA]
The constitutive androstane receptor (CAR) is a nuclear receptor which regulates multiple drug metabolizing enzymes (DMEs) and transporters. Activating CAR will generally increase the transcription and subsequent translation of CYP2B6 and CYP3A4. These two DMEs represent about 50% of the drug metabolizing potential in the body. When CAR is deactivated, the metabolizing potential in the body will decrease, subsequently increasing the toxicity in the body or lowering the therapeutic potential of a pro-drug. Recently, there have also been studies performed indicating CARs role in energy metabolism and cancer therapy. Therefore, inhibiting CARs activity could have a potential effect on diabetes and cancer. Identifying environmental toxins and compounds which modulate CAR, through the use of the Tox21 10K compound collection, will be an important step in determining the toxicity and potential therapeutic effects these factors will have on the human body. To differentiate true CAR antagonists from cytotoxic substances, the assay is multiplexed with a cell viability assay.
Tox21 Assay Protocol Summary:
A double-stable (hCAR and CYP2B6-2.2kb) transfected cell line, derived from human hepatoma (HepG2) cells, was utilized for the duration of the quantitative high-throughput screens. The HepG2-CYP2B6-hCAR cells were dispensed at 2500 cells/4 uL/well in 1536-well white solid bottom plates using a Multidrop Combi. After the assay plates were incubated at 37 C/5% CO2 for 4 hrs, 23 nL of compounds at 15 concentrations (from 5-48 columns) or positive control (from 1 to 4 columns) were transferred to the assay plates using a Pintool station. One uL of CITCO (final concentration = 50 nM) was added, using a Flying Reagent Dispenser, inside each well. After a 23 hr incubation period at 37 C/5% CO2, 1 uL of CellTiter-Fluor reagent was added into each well of the assay plates using a Flying Reagent Dispenser. The fluorescence intensity in the plates was then measured using a ViewLux plate reader.
(In qHTS, concentration-response curves come from the screen itself.)
For the molecule `O=S(=O)(O)c1ccc2c(N=Nc3ccc(S(=O)(=O)O)c4ccccc34)c(O)c(S(=O)(=O)O)cc2c1`, the activity change, negative = cytotoxicity is -18.2% [at 8.39 µM].

As for `OCC1CCC(CO)CC1` (stereo not given), the result was inactive. On the same count and under the same terms, for `O=C1CCC(=O)N1Cl` the value was “inactive”.

Take `O=C(O)CSCC(=O)NC1CCSC1=O` (stereo not given): the result was inactive. On the same count and under the same terms, for `CC(S)C(C)S` (stereo not given) the value was “inactive”. On the same count and under the same terms, the same measure for `NCCOCCN`: “inactive”; for `O=[N+]([O-])c1c(Cl)cc(Cl)cc1Cl`: “inactive”; for `C[C@]12CCC(=O)C=C1CC[C@H]1[C@@H]3CC[C@](O)(C(=O)CO)[C@@]3(C)C[C@H](O)[C@@]12F`: “inactive”. On the same count and under the same terms, for `CC(=O)OCC(=O)Nc1cc(C#N)cc(NC(=O)COC(C)=O)c1Cl` the value was “inactive”; for `CCCCCCCCCOC(=O)CCCCC(=O)OCCCCCCC`, “inactive”. As to `CC(C)(C)NC[C@H](O)COc1cccc2c1CCCC2=O`, the outcome was inactive. Same read-out and setting: for `O=C(Cn1ccnc1[N+](=O)[O-])NCc1ccccc1` the value was “inactive”; for `O=C(CCCl)NCCc1ccccc1`, “inactive”. On the same count and under the same terms, the same measure for `O=C=NCC1CCCC(CN=C=O)C1` (stereo not given): “inactive”; for `CCCCSCCCC`: “inactive”.

As for `O=C(O)CNC(=O)CNC(=O)CNC(=O)CSC(=O)c1ccccc1`, the result was inactive. For the molecule `Cc1c(N)cccc1Cl`, the result was inactive. Still for that read-out and setting: the same measure for `CCOC(=O)CC1(C)OCC(C)O1` (stereo not given): “inactive”.

For the molecule `CC(CO)(CO)CO`, the result was inactive. Same read-out and setting: for `CCCCCCCCCCOC(C)=O` the value was “inactive”. The same measure, in the same setting: the same measure for `C=CCOC(=O)CCCCCC`: “inactive”; for `CN(C)C(C)(C)CO`: “inactive”. The same measure, in the same setting: the same measure for `COC(=O)/C=C\C(=O)O`: “inactive”.

Take `COC(C)(OC)OC`: the result was inactive. The same measure, in the same setting: the same measure for `CC(Oc1cc(Cl)ccc1Cl)C(=O)O` (stereo not given): “inactive”; for `Cc1c(Cl)cccc1Cl`: “inactive”; for `CC1(C)Oc2ccc(C#N)cc2[C@@H](N2CCCC2=O)[C@@H]1O`: “inactive”. The same measure, in the same setting: the same measure for `COc1cc(OC)nc(O[C@H](C(=O)O)C(OC)(c2ccccc2)c2ccccc2)n1`: “inactive”; for `Cc1ccc(C)c([N+](=O)[O-])c1`: “inactive”; for `CC(C)NC(=O)c1ccc(C=O)cc1`: “inactive”. Still for that read-out and setting: for `Cc1ncc([N+](=O)[O-])n1CC(C)O` (stereo not given) the value was “inactive”. Turning to `N[C@@H](Cc1ccc(O)cc1)C(=O)O`, the activity change, negative = cytotoxicity is 8.2% [at 8.39 µM]. With `CCCCOCCOC(=O)COc1ccc(Cl)cc1Cl`, the outcome was inactive. For the molecule `CC(C)COC(=O)c1ccccc1`, the result was inactive. In the case of `NCC1(Cc2noc(=O)[nH]2)CCCCC1`, the outcome was inactive. Turning to `CCCCOC(=O)[C@H](C)O`, the outcome was inactive. Still for that read-out and setting: the same measure for `CCNC(=O)NCc1cccc(Cl)c1`: “inactive”. As for `CC1(C)CC(OC(=O)CCCCCCCCC(=O)OC2CC(C)(C)NC(C)(C)C2)CC(C)(C)N1`, the activity change, negative = cytotoxicity was -3.96% [at 19 µM]. For the molecule `CO[C@@]1(NC(=O)Cc2cccs2)C(=O)N2C(C(=O)O)=C(COC(N)=O)CS[C@@H]21`, the result was inactive. The same measure, in the same setting: the same measure for `CC(C)Cn1cnc2c1c(=O)n(C)c(=O)n2C`: “inactive”.

(Values after PubChem BioAssay (Tox21).)
